Hits are enriched below; roughly 4.7% of the tested compounds scored in any of these assays.
D1 antag – human D1 dopamine receptor antagonism; AID 504652; hit rate 3.2% among 360,000; activity change, negative = inhibition, % at 10 µM; HEK293 TREx D1 cells, calcium flux, dopamine EC80; stronger effect = lower value; P21728; in the data active = activity change below about -30%; also: % is scaled to controls: 0 for no effect and ±100 for the full control effect
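HEK293 T-REx cells expressing inducible, force-coupled D1 receptor; no-wash Ca dye, 30–90 min RT. Cmpd → 180 s read at 1 Hz → EC80 DA → 180 s read.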
D1 agonist – human D1 receptor agonism. P21728. HEK293 T-REx D1 cells, calcium flux, agonist mode. hit rate 1% among 360,000. activation, % at 2 µM; also: 0% is about no effect
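Tetracycline-induced HEK293 TREx D1 cells, force-coupled to calcium signalling, were dye-loaded with a no-wash calcium kit. Compound was pin-added after a 10 s baseline. Fluorescence was read kinetically at 1 cycle/s for 180 s, with calcium rises flagged as agonism.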
D1 PAM – human D1 dopamine receptor positive modulation | hit rate 0.036% among 360,000 | potentiation, % at 10 µM | HEK293 TREx D1 cells, calcium flux, dopamine EC20 potentiation | P21728; in the data active = potentiation above about 30%; also: 0% is about no effect
TRHR ag – activates the human TRH receptor. P34981. TRHR cells, calcium flux fluo-8, FDSS agonist mode. activation, % at 2 µM. hit rate 0.18% among 360,000; also: 0% is about no effect
Target sequence (P34981 whole entry, looked up): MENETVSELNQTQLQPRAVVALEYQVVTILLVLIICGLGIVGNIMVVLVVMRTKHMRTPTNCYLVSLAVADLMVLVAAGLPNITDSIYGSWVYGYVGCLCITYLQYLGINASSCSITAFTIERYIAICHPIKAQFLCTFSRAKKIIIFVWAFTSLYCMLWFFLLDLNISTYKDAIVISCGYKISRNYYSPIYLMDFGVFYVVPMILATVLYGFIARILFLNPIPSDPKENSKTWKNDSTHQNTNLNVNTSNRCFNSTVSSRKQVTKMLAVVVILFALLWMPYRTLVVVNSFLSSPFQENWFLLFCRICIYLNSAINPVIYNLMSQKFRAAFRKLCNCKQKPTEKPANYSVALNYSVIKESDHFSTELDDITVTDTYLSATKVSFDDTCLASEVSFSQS
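TRHR-expressing cells loaded with fluo-8 calcium dye; 23 nL library compound pin-transferred, kinetic FDSS fluorescence (Ex 480/Em 530) recorded about 180 s for agonist-induced calcium release, before a 10 nM TRH EC20 addition for potentiator mode.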
TRHR PAM – TRH receptor (human) allosteric enhancement; P34981; TRHR cells, fluo-8 calcium fluorescence, EC20 TRH enhancement; enhancement, % at 2 µM; AID 493056; hit rate 0.66% among 360,000; in the data active = enhancement above about 30%; also: 0% is about no effect
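Enhancer read-out: after compound pinning and an initial kinetic agonist-mode read, an EC20 of TRH (10 nM final) was injected and fluo-8 calcium signal (Ex 480/Em 530) followed at 1 s/cycle for 100 cycles in TRHR-expressing cells.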
* = called active by the depositor. Rule as the data show it, unless noted: active = activation above about 30%; inactive = the rest.

`Cc1ccc(C(=O)Cn2cnc3ccccc3c2=O)cc1C` gave D1 antag -17, D1 agonist 43*, D1 PAM -3, TRHR ag 0 and TRHR PAM 7.
`CCOC(=O)c1c(NC(=O)CSc2nnnn2-c2ccccc2)sc2c1CC(C)(C)NC2(C)C` gave D1 antag -11, D1 agonist 6, D1 PAM 2, TRHR ag 1 and TRHR PAM 9.
For COc1ccccc1N(C)S(=O)(=O)c1ccc(C(=O)N(C)Cc2ccc(OC(F)F)cc2)cc1 the results were D1 antag -41*, D1 agonist 19, D1 PAM 0, TRHR ag 1 and TRHR PAM -8.
Screening O=C(CCc1nnc(Cc2c[nH]c3ccccc23)o1)NCC1CC12CCCCC2 (stereo not given) returned D1 antag 4, D1 agonist 1, D1 PAM -2, TRHR ag 0 and TRHR PAM -1.
`COc1ccc(CCNC(=O)CCCn2c(=O)c3ccccc3n(CC(=O)Nc3cccc(C)c3)c2=O)cc1OC` gave D1 antag -7, D1 agonist 2, D1 PAM 0, TRHR ag -1 and TRHR PAM -6.
Screening CCc1cc2cc(C)ccc2nc1SCC(=O)NNC(=O)c1ccco1 returned D1 antag 12, D1 agonist 34*, TRHR ag -1 and TRHR PAM 1.
CCOC(=O)CSc1nc2ccc(NC(=O)c3ccccc3)cc2s1 was read as D1 antag 4, D1 agonist 4, D1 PAM 0, TRHR ag 1 and TRHR PAM -2.
O=C(NCC1CCN(S(=O)(=O)c2ccccc2)CC1)Nc1ccc(F)cc1F was read as D1 antag -58*, D1 agonist 5, D1 PAM -3, TRHR ag -1 and TRHR PAM -8.
Screening CCN(CC)c1ccc2cc(-c3nnc(-c4cccc(Cl)c4)o3)c(=O)oc2c1 returned D1 antag -14, D1 agonist 416*, D1 PAM 38*, TRHR ag 171* and TRHR PAM 28.
O=C(c1ccccc1N(Cc1ccccc1)S(=O)(=O)c1ccccc1)N1CCOCC1 was read as D1 antag 8, D1 agonist 0, TRHR ag -1 and TRHR PAM -3.
C/C(=N\NS(=O)(=O)c1ccc([N+](=O)[O-])cc1)c1ccc2c(c1)OCO2 was read as D1 antag -31*, D1 agonist 5, D1 PAM 11, TRHR ag -1 and TRHR PAM 2.
Cc1[nH][nH]c(=O)c1C=NCc1cccc(C(F)(F)F)c1 was read as D1 antag -5, D1 agonist 2, D1 PAM 2, TRHR ag 0 and TRHR PAM -8.
COc1ccc(OC)c(NC(=O)CN(c2ccc(C)cc2)S(=O)(=O)c2c(C)n[nH]c2C)c1 was read as D1 antag 14, D1 agonist 2, D1 PAM -1, TRHR ag -1 and TRHR PAM 2.
For COc1ccc(CNC(=O)C(c2ccco2)N(Cc2cccs2)C(=O)Cc2cccs2)cc1 (stereo not given) the results were D1 antag -14, D1 agonist 29, D1 PAM 7, TRHR ag -2 and TRHR PAM 3.
For COCCCNC(=O)c1sc2nc3n(c(=O)c2c1C)CCC3 the results were D1 antag -3, D1 agonist 0, D1 PAM -1, TRHR ag 0 and TRHR PAM -2.
COc1ccccc1CNC(=O)C1CCN(Cc2nc(-c3cccc(Cl)c3)oc2C)CC1 was read as D1 antag -1, D1 agonist 34*, D1 PAM -6, TRHR ag 0 and TRHR PAM 8.
`O=S(=O)(c1ccc(F)cc1)N1CCC(Oc2cccc(C(F)(F)F)c2)CC1` gave D1 antag -9, D1 agonist 13, D1 PAM -2, TRHR ag 2 and TRHR PAM -11.
For COc1ccc(CCNc2oc(-c3ccccc3OC)nc2C#N)cc1 the results were D1 antag -11, D1 agonist -4, D1 PAM -10, TRHR ag -1 and TRHR PAM -4.
Cc1onc(-c2ccccc2Cl)c1C(=O)Oc1ccccc1F was read as D1 antag -4, D1 agonist 5, D1 PAM 0, TRHR ag 0 and TRHR PAM -1.
`Cc1ccc(NC(=O)c2nc(-c3ccncc3)no2)c(Cl)c1` gave D1 antag -47*, D1 agonist 12, D1 PAM -4, TRHR ag 0 and TRHR PAM 3.

Assay outcomes as filed in PubChem BioAssay.
